KKLEB cytotox: reduces viability of KKLEB cystic fibrosis airway cells | KKLEB CF airway cells viability, ATPlite luminescence, overnight; active compounds read low; cells stimulated with P. aeruginosa culture filtrate | activity change (cytotoxicity), % at 5 µM | hit rate 0.36% among 360,000;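 active = corrected activity change at or below -50% at 5 µM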
TWEAK-Fn14 inh: TWEAK-Fn14 signaling inhibition; TWEAK-stimulated Fn14 reporter cells, luciferase luminescence, 8 h; inhibition, % at 10 µM; hit rate 2% among 360,000; AID 1159606; in the data active = inhibition above about 50%
TROY signal inh: blocks TROY-dependent signaling in reporter cells | AID 1347056 | Q293 LMP1-TROYcd NF-kB luciferase reporter, 4 h | hit rate 0.98% among 360,000 | inhibition, % at 10 µM;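 active = compounds whose plate-normalised and pattern-corrected inhibition of the luciferase reporter signal at the single screening dose is 50% or more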
Peg3 promoter: Peg3 promoter activity inhibition; HeLa PEG-Prom luciferase reporter, luminescence, overnight; inhibition, % at 20 µM; hit rate 1.7% among 360,000;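 active = inhibition of at least 50% at 20 µM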
HIF-2a inh: blocks HIF-2a reporter activity | 786-0 RCC cells HIF-2a reporter, luciferase luminescence, overnight | inhibition, % at 18.8 µM | hit rate 0.72% among 360,000 | AID 624352;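 active = inhibition of the luminescence signal of 40% or more relative to plate controls, in a single-dose primary screen at 18.75 µM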
CF NFkB inh: cystic fibrosis NF-kB activation inhibition | KKLEB NF-kB-GFP reporter, PAF-induced, GFP fluorescence overnight | inhibition, % at 5 µM | hit rate 0.86% among 360,000;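 active = at least 50% inhibition at 5 µM, scaled per plate between neutral and stimulator controls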;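 note: PAF is a Pseudomonas aeruginosa culture filtrate used as stimulus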
Large screens that a line does not name were inactive. This is a sample that favours compounds with a hit; in the whole collection about 3.9% have one here.

Nc1ccc(-c2ccccc2)cc1	none
Cc1ccccc1-n1c(O)c(/C=C2/C(c3ccccc3)=Nc3ccccc32)c(=O)[nH]c1=O	TWEAK-Fn14 inh 55.6, HIF-2a inh 63.5
CN1C(=O)NC(=O)C(C)(C2=CCCCC2)C1=O (stereo not drawn)	none
Clc1ccc(C[n+]2c(-c3ccccc3)cc(-c3ccccc3)cc2-c2ccccc2)cc1	TWEAK-Fn14 inh 73.3, TROY signal inh 50.9, Peg3 promoter 88.4
CC(C)(C)n1cccc1/C=C1\C(=O)NC(=O)N(c2ccccc2)C1=O	none
Oc1ccccc1CN(CCc1ccccc1)Cc1ccccc1	none
O=c1[nH]c(O)c(N=Nc2cccc(S(=O)(=O)N3CCOCC3)c2)c(=O)[nH]1	none
OC(Cn1c2ccccc2c2ccccc21)C[n+]1cccc2ccccc21 (stereo not drawn)	Peg3 promoter 59
Cc1cccc(C)c1-n1nnnc1C(c1cc2ccccc2o1)N1CCC(n2c(=O)[nH]c3ccccc32)CC1 (stereo not drawn)	TWEAK-Fn14 inh 101.8, TROY signal inh 76.6, Peg3 promoter 101.6
CCOc1ccc(Cl)cc1CNCCc1ccccc1F	Peg3 promoter 73.7
CCCN1C2CCCC1CC(NC(C)=O)C2 (stereo not drawn)	none
COc1ccc(-n2nnnc2C(c2ccnc3ccccc23)N2CCC3(CC2)C(=O)NCN3c2ccccc2)cc1 (stereo not drawn)	none
COCCOC(=O)c1c(N)n(Cc2ccccc2)c2nc3ccccc3nc12	TROY signal inh 65.4
O=Cc1cn(Cc2ccccc2F)c2ccccc12	none
N#Cc1ccc(NC(=O)CN2CCN(C(=O)c3cccs3)CC2)cc1Cl	none
CC(=O)[C@H]1CCC2C3CC[C@H]4C[C@@H](O)CC[C@]4(C)C3CC[C@@]21C (stereo partly drawn)	none
CCn1nc(/C=C/c2ccccc2)nc2c(=O)n(C)c(=O)nc1-2	TWEAK-Fn14 inh 106.2, TROY signal inh 83.4, Peg3 promoter 94.1, CF NFkB inh 76.4
COC(=O)C1=C(c2cccc3c2S(=O)(=O)c2ccccc2-3)C[C@@H]2CC[C@H]1N2C(=O)N1CCc2cc(OC)c(OC)cc2C1	none
CN(C)c1ccc(C(=O)N/N=C/C23CC[C@@H](O)CC2(O)CC[C@@H]2[C@@H]3CCC3(C)C(C4=CC(=O)OC4)CCC23O)cc1 (stereo partly drawn)	KKLEB cytotox -52, Peg3 promoter 105
Nc1ccc(C2(c3ccc(N)cc3)c3ccccc3-c3ccccc32)cc1	KKLEB cytotox -57, TWEAK-Fn14 inh 83, CF NFkB inh 75
Cc1ccc(-c2cc(-c3ccccc3)cc(-c3ccccc3)[n+]2-c2ccccc2)cc1	TWEAK-Fn14 inh 103.8, TROY signal inh 84.3, Peg3 promoter 99.5
Cc1cccc(-n2c(O)c(/C=C3/C(c4ccccc4)=Nc4ccccc43)c(=O)[nH]c2=O)c1	TWEAK-Fn14 inh 52.9
O=c1[nH]c2ccccc2n1C1CCN(C(c2cc3ccccc3o2)c2nnnn2Cc2ccccc2)CC1 (stereo not drawn)	KKLEB cytotox -96.3, TWEAK-Fn14 inh 75.5, Peg3 promoter 93.3, CF NFkB inh 81.7
Nc1ccccc1C(=O)OCCOc1ccccc1	TWEAK-Fn14 inh 67.0
COc1ccc(C(=O)N/N=C/C23CC[C@@H](O)CC2(O)CC[C@@H]2[C@@H]3CCC3(C)C(C4=CC(=O)OC4)CCC23O)cc1 (stereo partly drawn)	Peg3 promoter 66
CCCCCn1c(=O)c(C(=O)Nc2ncccc2C)c(O)c2ccccc21	none
COc1ccc(CCNCc2ccccc2F)cc1OC	none
Clc1cccc(N2CCNCC2)c1Cl	KKLEB cytotox -67.1
CC(=O)OC(C)(C)/C=C/C(=O)[C@](C)(O)[C@H]1[C@H](O)C[C@@]2(C)[C@@H]3CC=C4[C@H](C[C@H](O)C(=O)C4(C)C)[C@]3(C)C(=O)C[C@]12C	KKLEB cytotox -86, TWEAK-Fn14 inh 65, TROY signal inh 62, Peg3 promoter 103, HIF-2a inh 79, CF NFkB inh 84
Cc1cc(-c2ccccc2)cc(-c2ccccc2)[n+]1CCc1ccccc1	none
CC(C)CCn1c(N)c(C(=O)OCC2CCCO2)c2nc3ccccc3nc21 (stereo not drawn)	TROY signal inh 60.3
O=C(NCc1cccnc1)C(Cl)(Cl)Cl	none
Cc1ccc(C(O)(c2ccc(C)c(C)c2)C2CN3CCC2CC3)cc1C (stereo not drawn)	Peg3 promoter 98.1
COCCNCCOc1ccc(C(C)(C)c2ccccc2)cc1	none
Fc1ccc(CNCCc2ccccc2F)cc1	TROY signal inh 70.4
N#CC1=C(N)Oc2c(c(=O)oc3ccccc23)C1c1ccc([N+](=O)[O-])o1 (stereo not drawn)	none
COC(=O)C1=Nc2ccccc2/C1=C\c1c(O)n(-c2cc(OC)ccc2OC)c(=O)[nH]c1=O	TWEAK-Fn14 inh 59.9
O=C1NC(=O)N(Cc2ccco2)C(=O)/C1=C/c1ccc(-c2cccc([N+](=O)[O-])c2)o1	HIF-2a inh 65
NCCc1ccc(OCc2ccccc2)c(OCc2ccccc2)c1	Peg3 promoter 106.6
CC1=C(O)C(=O)C=C2C1=CC=C1C2(C)CCC2(C)C3CC(C)(C(=O)O)CCC3(C)CCC12C (stereo not drawn)	KKLEB cytotox -74.8, TWEAK-Fn14 inh 106.1, TROY signal inh 89.4, Peg3 promoter 105.1, HIF-2a inh 91.9, CF NFkB inh 78.1
Cc1cc(C)c(NC2=NCCS2)cc1C	none
CC(C)COC(=O)c1ccccc1C(=O)OCC(C)C	none
Oc1cc(Cl)c(Cl)c(Cl)c1	TROY signal inh 55.2
CCOc1nc(NC(C)C)nc(N2CC3CC(C2)c2cccc(=O)n2C3)n1 (stereo not drawn)	none
Cc1ccc(N(C)C(=O)Oc2ccc(C(=O)c3ccc(Cl)cc3)cc2)cc1	TWEAK-Fn14 inh 68 (no result: TROY signal inh)
CCOC(=O)C1CCCN(c2ccc([N+](=O)[O-])c3nonc23)C1 (stereo not drawn)	none
O=S1(=O)NCC2(CC2)CN1Cc1ccccc1	none (no result: KKLEB cytotox, Peg3 promoter, CF NFkB inh)
Cc1ccc2c(c1)C1CN(C)CCC1N2C(=O)/C(C#N)=C/c1ccc2c(c1)OCO2 (stereo not drawn)	none
CCOc1ccc(NC(=O)N2C[C@H]3C[C@@H](C2)c2cccc(=O)n2C3)cc1	none
O=C1NCN(c2ccccc2)C12CCN(C(c1cccs1)c1nnnn1-c1ccc3c(c1)OCCO3)CC2 (stereo not drawn)	none
CCCCC1(CCCC)C(=O)NC(=Nc2cccc(C)c2)NC1=O	none
O=C1c2ccccc2-n2nncc2C2c3cc(Br)ccc3CCN12 (stereo not drawn)	none
Cc1nc2ccc(Br)cc2c(=O)n1-c1ccc([N+](=O)[O-])c(C(F)(F)F)c1	TROY signal inh 55.8
CC(C)n1c(O)c(C2c3cc(Cl)ccc3Oc3[nH]c(=O)n(C(C)C)c(=O)c32)c(=O)[nH]c1=O (stereo not drawn)	TWEAK-Fn14 inh 100.1, Peg3 promoter 115.4, HIF-2a inh 94.5, CF NFkB inh 91.4
CNC(=O)Oc1ccc(-c2cn3cc(C)ccc3n2)cc1	TWEAK-Fn14 inh 64
O=Cc1cn(Cc2ccccc2[N+](=O)[O-])c2ccccc12	none
CC1=C(N2CC2)C(=O)C(CO)=C(N2CC2)C1=O	KKLEB cytotox -104.5, Peg3 promoter 100.5, HIF-2a inh 88.5, CF NFkB inh 97.3

Assay outcomes deposited in PubChem BioAssay by Sanford-Burnham Center for Chemical Genomics.
